According to PubChem BioAssay:
Activity calls are given as the source filed them.

Legend:
[1] = tested on: Plasmodium falciparum Sir2 (PF13_0152, Sir2A); assay: pfSir2 binders on small-molecule microarrays, primary screen, biochemical, small-molecule microarray, 635 nm fluorescence (AID 1098); settings: small-molecule microarray binding, fluorescence 635 nm; higher = more signal;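 further: score merges spot fluorescence intensity with its signal-to-noise ratio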
[2] = small-molecule microarray binders of probe aDKK1, primary screen, biochemical, biotinylated probe, 635/667 nm fluorescence (AID 1099); settings: higher = more signal;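 further: score merges 667nm spot fluorescence with signal to noise across triplicate slides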
[3] = small-molecule microarray binders of probe aCHRDL2, primary screen, biochemical, biotinylated probe, 635/667 nm fluorescence (AID 1100); settings: higher = more signal
[4] = splicing luciferase reporter signal modulators, primary screen, spliceosome inhibition project, cell-based, HEK293, splice +/- reporter (AID 1101); settings: luminescence, 24 h, higher = more signal, called active from +8 up or from −8 down;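 further: HEK293 cells carrying a splicing-competent luciferase reporter gene; test concentration not given here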
[5] = target: Fibroblast growth factor 10 (Homo sapiens) (UniProt O15520); assay: FGF10 binders on small-molecule microarrays, primary screen, biochemical, small-molecule microarray, 635 nm fluorescence (AID 1102); settings: FGF10 binding, fluorescence 635 nm, higher = more signal
Chain of Fibroblast growth factor 10 (Homo sapiens) (O15520 whole entry, looked up): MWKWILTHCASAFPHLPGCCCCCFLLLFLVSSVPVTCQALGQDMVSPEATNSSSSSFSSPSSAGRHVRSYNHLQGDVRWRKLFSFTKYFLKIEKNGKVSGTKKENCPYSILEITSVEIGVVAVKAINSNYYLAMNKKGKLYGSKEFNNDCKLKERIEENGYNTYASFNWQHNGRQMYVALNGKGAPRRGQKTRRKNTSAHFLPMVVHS

[6] = tested on: glycogen synthase kinase-3 (GSK3A per assay name; protocol says GSK3B); assay: GSK3 binders on small-molecule microarrays, primary screen, biochemical, small-molecule microarray, 635 nm fluorescence, GSK3A (AID 1103); settings: small-molecule microarray binding, fluorescence 635 nm; higher = more signal; further: the record names both GSK3A and GSK3B
[7] = target: Epidermal growth factor receptor (Homo sapiens) (UniProt P00533); assay: EGFR binders on small-molecule microarrays, primary screen, biochemical, small-molecule microarray, 635 nm fluorescence (AID 1104); settings: EGFR binding, higher = more signal;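 further: score merges 667 nm emission intensity with spot signal to noise over triplicate slides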
Chain of Epidermal growth factor receptor (Homo sapiens) (P00533 whole entry, looked up): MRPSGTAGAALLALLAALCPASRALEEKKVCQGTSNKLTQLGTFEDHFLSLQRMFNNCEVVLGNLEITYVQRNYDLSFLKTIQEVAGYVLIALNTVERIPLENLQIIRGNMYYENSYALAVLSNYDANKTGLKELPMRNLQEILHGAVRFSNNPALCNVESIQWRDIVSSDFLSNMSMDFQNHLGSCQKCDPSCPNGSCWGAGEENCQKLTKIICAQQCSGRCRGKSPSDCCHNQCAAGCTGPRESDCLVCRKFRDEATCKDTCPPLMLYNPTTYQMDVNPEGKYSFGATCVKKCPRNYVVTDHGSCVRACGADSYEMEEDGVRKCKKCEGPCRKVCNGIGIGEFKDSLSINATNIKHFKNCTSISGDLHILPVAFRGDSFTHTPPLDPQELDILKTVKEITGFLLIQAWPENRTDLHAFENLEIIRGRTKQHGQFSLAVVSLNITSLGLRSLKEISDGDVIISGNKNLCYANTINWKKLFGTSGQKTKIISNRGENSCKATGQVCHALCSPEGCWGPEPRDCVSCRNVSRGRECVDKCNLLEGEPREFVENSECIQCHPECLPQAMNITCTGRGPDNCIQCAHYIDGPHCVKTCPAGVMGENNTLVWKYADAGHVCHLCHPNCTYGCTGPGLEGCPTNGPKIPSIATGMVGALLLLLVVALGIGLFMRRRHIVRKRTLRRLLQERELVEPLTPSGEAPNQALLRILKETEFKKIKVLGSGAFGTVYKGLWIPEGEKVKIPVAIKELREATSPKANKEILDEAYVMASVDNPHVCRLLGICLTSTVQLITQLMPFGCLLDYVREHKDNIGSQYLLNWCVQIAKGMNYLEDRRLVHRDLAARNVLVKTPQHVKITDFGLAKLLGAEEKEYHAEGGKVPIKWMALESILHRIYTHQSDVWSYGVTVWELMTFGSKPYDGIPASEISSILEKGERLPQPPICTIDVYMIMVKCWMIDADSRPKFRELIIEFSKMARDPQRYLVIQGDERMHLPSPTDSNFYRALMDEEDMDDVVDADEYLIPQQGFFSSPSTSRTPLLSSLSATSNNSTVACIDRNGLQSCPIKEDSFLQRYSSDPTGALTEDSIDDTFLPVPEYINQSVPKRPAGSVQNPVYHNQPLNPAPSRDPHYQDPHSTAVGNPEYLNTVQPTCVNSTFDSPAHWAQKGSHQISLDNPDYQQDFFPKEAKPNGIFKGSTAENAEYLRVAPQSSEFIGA

[8] = target: Follistatin-related protein 3 (Homo sapiens) (UniProt O95633); assay: FSTL3 binders on small-molecule microarrays, primary screen, biochemical, small-molecule microarray, 635 nm fluorescence (AID 1105); settings: FSTL3 binding, higher = more signal;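 further: score merges emission near 667 nm and signal to noise per printed spot across three slides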
Chain of Follistatin-related protein 3 (Homo sapiens) (O95633 whole entry, looked up): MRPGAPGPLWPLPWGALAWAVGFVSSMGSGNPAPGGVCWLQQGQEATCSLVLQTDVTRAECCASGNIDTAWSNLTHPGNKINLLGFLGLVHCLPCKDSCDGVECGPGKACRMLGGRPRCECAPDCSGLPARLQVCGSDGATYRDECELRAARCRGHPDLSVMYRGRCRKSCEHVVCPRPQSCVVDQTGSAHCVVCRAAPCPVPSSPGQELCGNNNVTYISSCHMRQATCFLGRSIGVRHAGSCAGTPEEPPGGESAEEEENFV

[9] = target: Dickkopf-related protein 1 (Homo sapiens) (UniProt O94907); assay: DKK1 binders on small-molecule microarrays, primary screen, biochemical, small-molecule microarray, 635 nm fluorescence scan (AID 1106); settings: DKK1 binding, higher = more signal;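 further: score merges emission near 667 nm with signal to noise over three replicate slides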
Chain of Dickkopf-related protein 1 (Homo sapiens) (O94907 whole entry, looked up): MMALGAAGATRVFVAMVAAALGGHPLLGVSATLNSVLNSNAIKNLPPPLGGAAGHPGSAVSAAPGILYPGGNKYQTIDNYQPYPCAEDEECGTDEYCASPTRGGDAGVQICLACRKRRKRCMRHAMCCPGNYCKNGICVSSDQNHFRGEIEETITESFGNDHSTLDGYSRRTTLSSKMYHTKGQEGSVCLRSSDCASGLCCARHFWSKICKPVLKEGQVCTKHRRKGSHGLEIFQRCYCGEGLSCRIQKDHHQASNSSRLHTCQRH

[10] = tested on: Inhibin beta A chain (activin A); assay: INHBA (activin A) binders on microarrays, primary screen, biochemical, small-molecule microarray, 635 nm fluorescence scan (AID 1107); settings: small-molecule microarray binding, higher = more signal;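 further: mouse activin A protein probed at 4.33 µg/mL on printed slides; score merges bound-protein fluorescence near 667 nm with spot signal-to-noise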
[11] = tested on: Human papillomavirus type 1a protein E7 (residues 44-93); assay: HPV1a E7 fragment binders on microarrays, primary screen, biochemical, small-molecule microarray, residues 44-93, 635 nm fluorescence (AID 1108); settings: small-molecule microarray binding, fluorescence 635 nm; higher = more signal;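 further: E7 fragment applied at 1 µg/mL in TBST for 1 h at 4 C; score combines spot fluorescence with its signal to noise ratio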
[12] = modulators of HCV replicon luciferase signal, primary screen, HCV replication inhibitor project, Huh7 cells, luciferase reporter (AID 1109); settings: 48 h, higher = more signal;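 further: huh7 hepatoma cells harbouring a luciferase neomycin HCV replicon reporter; luciferase luminescence as measure of HCV replicon replication; test concentration not given here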
[13] = target: Left-right determination factor 2 (Homo sapiens) (UniProt O00292); assay: LEFTY2 binders on small-molecule microarrays, primary screen, biochemical, small-molecule microarray, 635 nm fluorescence scan (AID 1110); settings: LEFTY2 binding, higher = more signal
Chain of Left-right determination factor 2 (Homo sapiens) (O00292 whole entry, looked up): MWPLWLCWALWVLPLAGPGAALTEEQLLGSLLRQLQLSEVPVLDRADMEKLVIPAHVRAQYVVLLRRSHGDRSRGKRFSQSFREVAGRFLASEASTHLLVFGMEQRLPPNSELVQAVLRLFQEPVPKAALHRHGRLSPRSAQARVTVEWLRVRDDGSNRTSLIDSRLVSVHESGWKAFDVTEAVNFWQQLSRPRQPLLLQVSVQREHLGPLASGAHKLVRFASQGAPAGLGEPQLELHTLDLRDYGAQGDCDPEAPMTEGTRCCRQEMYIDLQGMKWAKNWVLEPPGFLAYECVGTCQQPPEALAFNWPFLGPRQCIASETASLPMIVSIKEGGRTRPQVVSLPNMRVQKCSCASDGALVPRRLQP

[14] = target: Calmodulin-1 (Homo sapiens) (UniProt P0DP23); assay: CALM1 binders on microarrays, EGTA buffer, profiling panel, biochemical, small-molecule microarray, Cy5-labelled CALM1 (AID 1111); settings: Cy5-CALM1 binding fluorescence, higher = more signal;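 further: labelled calmodulin applied in Tris saline Tween buffer holding calcium plus EGTA and DTT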
[15] = target: Calmodulin-1 (Homo sapiens) (UniProt P0DP23); assay: calcium-bound CALM1 binders on microarrays, profiling panel, artefact control for SMM control-protein annotation, biochemical, small-molecule microarray, Cy5-labelled CALM1, plus calcium (AID 1112); settings: Cy5-CALM1 binding fluorescence, higher = more signal;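 further: score merges spot fluorescence with signal to noise from triplicate slides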
[16] = small-molecule microarray binders of probe aWnt5a, primary screen, biochemical, biotinylated probe, 635/667 nm fluorescence (AID 1113); settings: higher = more signal;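 further: score merges 667 nm fluorescence intensity with signal-to-noise per printed feature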
[17] = small-molecule microarray binders of probe aShh, primary screen, biochemical, biotinylated probe, 635/667 nm fluorescence (AID 1114); settings: higher = more signal;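 further: probe is biotin-labelled aShh protein from a stem cell growth factor screen; measures binding of labelled protein to compounds printed on the slide; score merges feature fluorescence at 667 nm with signal-to-noise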
[18] = small-molecule microarray binders of probe aNog, primary screen, biochemical, biotinylated probe, 635/667 nm fluorescence (AID 1115); settings: higher = more signal;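 further: probe is biotinylated aNog protein used at 0.15 µg/mL for 1 h at 4 C; z-score combines 667 nm fluorescence of each spot with its signal to noise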
[19] = target: Torsin-1A-interacting protein 1 (Homo sapiens) (UniProt Q5JTV8); assay: LAP1 binders from COS7 cell lysate, primary screen, small-molecule microarray, 635/667 nm fluorescence (AID 1116); settings: COS7-hLAP1 lysate binding, 635 nm fluorescence, higher = more signal
Chain of Torsin-1A-interacting protein 1 (Homo sapiens) (Q5JTV8 whole entry, looked up): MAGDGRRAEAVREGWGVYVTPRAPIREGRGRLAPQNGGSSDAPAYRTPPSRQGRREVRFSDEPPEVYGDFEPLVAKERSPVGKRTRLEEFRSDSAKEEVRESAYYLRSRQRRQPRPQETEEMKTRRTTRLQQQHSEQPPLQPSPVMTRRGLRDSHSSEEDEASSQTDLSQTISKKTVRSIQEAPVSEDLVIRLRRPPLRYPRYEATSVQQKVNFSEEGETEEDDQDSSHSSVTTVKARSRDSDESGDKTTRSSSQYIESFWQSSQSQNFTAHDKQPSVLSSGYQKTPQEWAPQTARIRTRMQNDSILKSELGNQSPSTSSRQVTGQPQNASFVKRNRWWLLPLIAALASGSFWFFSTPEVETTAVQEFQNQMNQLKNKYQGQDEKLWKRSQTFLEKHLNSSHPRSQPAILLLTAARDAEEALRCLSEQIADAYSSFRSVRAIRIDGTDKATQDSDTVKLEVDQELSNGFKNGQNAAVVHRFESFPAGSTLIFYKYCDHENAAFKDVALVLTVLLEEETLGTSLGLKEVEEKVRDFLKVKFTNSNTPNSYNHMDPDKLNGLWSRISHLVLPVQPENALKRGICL

[20] = target: Alpha-bungarotoxin (Bungarus multicinctus) (UniProt P60615); assay: alpha-bungarotoxin binders on microarray, profiling panel, artefact control for SMM control protein annotation, biochemical, small-molecule microarray, Alexa647 label, 635/667 nm fluorescence (AID 1117); settings: alpha-BTX-A647 binding fluorescence, higher = more signal
Chain of Alpha-bungarotoxin (Bungarus multicinctus) (P60615 whole entry, looked up): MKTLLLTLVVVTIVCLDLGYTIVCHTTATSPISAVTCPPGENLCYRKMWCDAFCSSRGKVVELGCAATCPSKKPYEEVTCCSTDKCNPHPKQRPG

SMILES | composite z-score [1] | composite z-score [2] | composite z-score [3] | z-score [4] | composite z-score [5] | composite z-score [6] | composite z-score [7] | composite z-score [8] | composite z-score [9] | composite z-score [10] | composite z-score [11] | z-score [12] | composite z-score [13] | composite z-score [14] | composite z-score [15] | composite z-score [16] | composite z-score [17] | composite z-score [18] | composite z-score [19] | composite z-score [20]
C[C@@H]1CC[C@H]2C(=O)O[C@H](COc3ccc(C(C)(C)C)cc3)CN2[C@H]1c1ccc(Br)cc1 | 0.751 | -0.136 | -0.299 | 0.148 (inactive) | -0.0611 | -0.533 | -0.287 | -0.175 | 0.0539 | 0.352 | -0.387 | 0.0366 | 0.113 | -0.11 | 0.347 | 0.721 | -0.415 | -0.514 | -0.15 | 0.323
CCN(CC)c1ccc(N2CC=CC34O[C@@H]5/C=C\CCC(C)OC(=O)C5[C@H]3C(=O)N(CCCO)[C@@H]4C2=O)cc1 (stereo not given in full) | 1.44 | -0.137 | 0.325 | 0.122 (inactive) | -0.221 | -0.615 | -1.02 | -0.777 | -0.492 | 1.01 | -0.0672 | -0.527 | -0.434 | -0.671 | -0.431 | -0.128 | 0.0469 | -0.216 | 0.581 | -0.625
COc1ccc(O[C@H]2C=C[C@@H](c3ccccc3)O[C@@H]2CON=C[C@@H](C)[C@H](OCc2ccccc2)C(C)C)cc1 | -0.369 | -0.406 | -0.17 | 0.275 (inactive) | -1.11 | -1.04 | -0.805 | -0.761 | -0.733 | 0.272 | -0.409 | -2 | -0.0764 | -0.323 | -0.434 | -0.124 | -0.0626 | -0.176 | -1.24 | -0.25
O=C1[C@H]2[C@H]3[C@H](O)[C@H](O)CC(=NO[C@@H]4O[C@H](CO)[C@@H](O)[C@H](O)[C@H]4O)[C@H]3CC[C@H]2C(=O)N1C1CCCCC1 | 0.643 | 0.0533 | -0.0589 | -0.381 (inactive) | 0.0041 | 0.266 | -0.0158 | -0.182 | -0.191 | -1.65 | 1.3 | 0.524 | 0.271 | -0.0656 | -0.0964 | -0.0721 | 0.0062 | 0.604 | 0.129 | 0.0855
C[C@@H](c1ccccc1)N1C(=O)[C@H]2[C@H]3[C@H](O)[C@H](O)CC(=NOC[C@@H](O)COCc4ccco4)[C@@H]3CC[C@H]2C1=O | 0.693 | -0.349 | -0.402 | -0.115 (inactive) | -0.953 | -0.468 | -0.0809 | -1.31 | -1.03 | -0.365 | -0.856 | 0.816 | -0.433 | -0.495 | -0.307 | -0.124 | -0.0863 | -0.413 | -0.375 | 0.556
CN1C(=O)C2C=CC(C(O)c3ccc(I)cc3)N(NC(=O)OC(C)(C)C)C2C1=O (stereo not given) | 1.22 | 0.829 | 1.05 | 2.31 (inactive) | 0.599 | 1.24 | 0.04 | 0.925 | -0.168 | 0.599 | 1.41 | 0.0411 | 0.0192 | 0.526 | 0.202 | -0.0165 | 0.151 | 1.26 | 1.4 | 1.01
O=C1C2=CC[C@H]3C(=O)N(Cc4ccc5c(c4)OCO5)C(=O)[C@H]3[C@H]2[C@H](O)[C@@H]2O[C@H]12 | 0.557 | -0.141 | -0.51 | 0.867 (inactive) | 0.385 | 0.526 | 0.65 | 0.459 | 0.347 | 0.29 | 0.631 | -0.43 | 0.341 | -0.306 | -0.502 | -0.0495 | -0.346 | -0.0381 | 0.442 | 0.251
